Laboratory results: PubChem BioAssay
“And” between values parts separate entries of the source, which are not always exact repeats. Equal values may be shown once. Records with an inconclusive call do not appear. The source made the active and inactive calls. Unless noted, the rule behind the calls is not given here.

Columns and labels:
[1] = GFP-Q80 aggregate reduction, neuronal-like cells, cell-based, NGF-treated PC12, GFPQ80 (AID 1614); settings: PC12 NGF-treated GFP-polyQ80 inclusion reduction;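 note: lower means fewer inclusions and 0 means no inclusions at all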
[2] = compounds altering viability of human ES cells (AID 493140); settings: human embryonic stem cell survival screen; stronger effect = higher value;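 note: cells exposed to compounds for four days before counting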
[3] = viability loss in pontine glioma line – cell-based, SU-DIPG-XIII, MIPE4.0, CellTiter-Glo, qHTS, dose response (AID 1347061; cut-off not given, nearly all actives have AC50 up to about 37 µM;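 note: cells exposed to compound for 48 hours before readout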); settings: CellTiter-Glo ATP luminescence
[4] = viability loss in pontine glioma line – cell-based, JHH-DIPG-1, MIPE4.0, CellTiter-Glo, qHTS, dose response (AID 1347062; cut-off not given, nearly all actives have AC50 up to about 27 µM;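 for AC50: cells exposed to compound for two days before readout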); settings: JHH-DIPG-1 viability, CellTiter-Glo ATP luminescence
[5] = growth inhibition of DIPG cells – cell-based, MIPE4.0 library, CellTiter-Glo luminescence, qHTS (AID 1347066; cut-off not given, nearly all actives have AC50 up to about 30 µM;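 note: cells exposed to compound for 48 hours before readout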); settings: SU-DIPG-VI viability, CellTiter-Glo ATP luminescence
[6] = galactose survival enhancers in mitochondrial complex I cybrids – cell-based, galactose medium, ATP luminescence, primary screen (AID 1645843;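 active = z-score of at least 1.8 in each of two replicates, scored against plate mean and spread of sample wells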;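 note: positive z means more ATP and so rescue of galactose-driven cybrid death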); settings: complex I mutant cybrid cells, 72 h, stronger effect = higher value
[7] = viability loss in pontine glioma line – cell-based, SU-DIPG-XVII, MIPE5.0, CellTiter-Glo, qHTS, dose response (AID 1347060; cut-off not given, nearly all actives have AC50 up to about 26 µM;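 for AC50: cells exposed to compound for 48 hours before viability readout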); settings: CellTiter-Glo ATP luminescence
[8] = viability loss in pontine glioma line – cell-based, SU-DIPG-XIII, MIPE5.0, CellTiter-Glo, qHTS, dose response (AID 1347064; cut-off not given, nearly all actives have AC50 up to about 23 µM;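 for AC50: cells exposed to compound for 48 hours before the viability read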); settings: CellTiter-Glo ATP luminescence
[9] = viability loss in pontine glioma line – cell-based, SU-DIPG-XXV, MIPE5.0, CellTiter-Glo, qHTS, dose response (AID 1347065; cut-off not given, nearly all actives have AC50 up to about 26 µM;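 note: cells exposed to compound for 48 hours before ATP readout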); settings: CellTiter-Glo ATP luminescence
[10] = growth inhibition of DIPG cells – cell-based, MIPE5.0 library, qHTS (AID 1347068; cut-off not given, nearly all actives have IC50 up to about 30 µM); settings: SU-DIPG-XXV viability
[11] = compounds altering circadian rhythm period length – cell-based, LOPAC library, luminescence reporter (AID 2774); settings: circadian reporter cells, at 7 µM, actives lie on both sides;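 note: values are relative to mean of DMSO wells on each plate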
[12] = test system: Hepatitis C virus NS3 helicase; experiment: blockers of NS3h binding to ssDNA – biochemical, fluorescence polarization, LOPAC1280 library, primary screen (AID 687035; in the data active = inhibition above about 37%); settings: Purified HCV NS3 helicase, Cy5-dT15 ssDNA binding fluorescence polarization; stronger effect = higher value; concentration not given here
[13] = compounds altering Cy5-DNA-NS3h complex signal – biochemical, LOPAC1280, artefact control for HCV NS3 helicase inhibitor project (AID 687037); settings: Cy5-DNA-NS3h complex fluorescence interference counterscreen
[14] = blockers of cellular phospholipid synthesis – cell-based, LOPAC library, screen 4, primary screen (AID 1347384); settings: animal cells, phospholipid biosynthesis inhibition screen; at 10 µM
[15] = JHH-DIPG-1 glioma cell viability, MIPE5.0 library, CellTiter-Glo luminescence, qHTS (AID 1347067; cut-off not given, nearly all actives have AC50 up to about 26 µM;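 note: cells exposed to compound for 48 hours before readout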); settings: JHH-DIPG-1 glioma viability, CellTiter-Glo ATP luminescence
[16] = growth inhibition, MDA-MB-436, cell-based, BGB or cisplatin combos, synergistic combos for chromothripsis tumors (AID 1671458); settings: MDA-MB-436 breast carcinoma growth inhibition, drug combinations, stronger effect = higher value;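 note: cells exposed for 96 hours; 0% = vehicle DMSO and 100% = killing by high DMSO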
[17] = BT084 cell growth, single and combined drugs, ICGC_MB145, cisplatin and BGB IC40 combos (AID 1671461; in the data active = inhibition above about 80%;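 note: cells exposed to drugs for 96 hours; 0% = vehicle DMSO and 100% = high DMSO full killing control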); settings: BT084 medulloblastoma cells, drug combinations, stronger effect = higher value
[18] = RCMB18 cell growth, single agent and combined, cisplatin and BGB IC40 combos (AID 1671462; in the data active = inhibition above about 80%;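 note: cells exposed to compound for four days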); settings: RCMB18 medulloblastoma cells, stronger effect = higher value
[19] = CRL1545 cell growth, single agent and combined, cisplatin and BGB IC20 combos (AID 1671464; in the data active = inhibition above about 80%;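 note: cells exposed to compound for 96 hours before readout; 0% = vehicle DMSO and 100% = high DMSO killing control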); settings: CRL1545 osteosarcoma cells, stronger effect = higher value
[20] = viability loss with induced miR-34 in A549 – imaging, A549 dox-inducible miR-34, nuclei and caspase counts, primary screen (AID 1347080;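 active = compounds whose cell count with miR-34 switched on is under 0.7 times the count with it off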); settings: A549 miR-34 inducible, Hoechst nuclei count, 48 h
[21] = stronger effect = lower value, cell number ratio, induced over uninduced
[22] = measured here: relative caspase fold change +Dox/-Dox
[23] = measured here: total cells with miR-34 induction, stronger effect = lower value
[24] = measured here: total cells without miR-34 induction

Cc1noc(NS(=O)(=O)c2ccc(N)cc2)c1C
inactive: survival [2] 8.25 | outcome [3] | outcome [4] | outcome [5] | z-score [6] -0.585 and 0.925
2: inclusion score [1]

CCCCCN=C(N)N/N=C/c1c[nH]c2ccc(OC)cc12
active: AC50 [7] 13.2 µM | AC50 [8] 13.2 µM | AC50 [9] 14.8 µM
inactive: outcome [3] | outcome [5] | outcome [10]

Clc1cccc(Cl)c1NC1=NCCN1
inactive: period change [11] 0.005 h | survival [2] 20.8 | inhibition [12] -4% | fluorescence ratio (interference) [13] 1 | outcome [3] | outcome [4] | outcome [5] | outcome [14]
2: inclusion score [1]

CN(C)CCCN1c2ccccc2CCc2ccc(Cl)cc21
active: AC50 [3] 0.662 µM | AC50 [4] 9.35 µM
inactive: period change [11] -0.12 h | survival [2] 4.17 | inhibition [12] -4% | fluorescence ratio (interference) [13] 1 | outcome [7] | outcome [8] | outcome [10] | outcome [14] | z-score [6] -1.52 and -1.25 and -0.78

c1ccc([C@H]2CN3CCSC3=N2)cc1
inactive: period change [11] -0.17 h | survival [2] 17.8 and 98.4 | inhibition [12] -1% | fluorescence ratio (interference) [13] 1 | outcome [7] | outcome [3] | outcome [4] | outcome [8] | outcome [9] | outcome [15] | outcome [10] | outcome [14] | z-score [6] 0.83 and -0.1
1.5: inclusion score [1]

CCN(CC)CCCC(C)Nc1c2ccc(Cl)cc2nc2ccc(OC)cc12 (stereo unspecified)
-29.6%: inhibition ([18]; measured here: combination with cisplatin, at 0.5 µM)
inactive: period change [11] 0.21 h | inhibition [12] 1% | fluorescence ratio (interference) [13] 1 | outcome [14] | z-score [6] -1.35 and -2.13 | inhibition ([16]; at 0.5 µM) 4.39% | inhibition ([17]; at 0.5 µM) 1.42% | inhibition ([18]; at 0.5 µM) -4.03% | inhibition ([19]; at 0.5 µM) 9.17%
73.4%: inhibition ([18]; single agent, at 5 µM)
-8.93%: inhibition ([19]; single agent, at 0.05 µM)
-9.76%: inhibition ([18]; measured here: BGB IC40 combination, at 0.05 µM)
14.5%: inhibition ([19]; measured here: with cisplatin IC20 combination, at 0.5 µM)
99.9%: inhibition ([19]; single agent, at 5 µM)
-0.472%: inhibition ([16]; measured here: BGB combination, at 0.5 µM)
-5.37%: inhibition ([19]; measured here: with BGB IC20 combination, at 0.5 µM)
99.5%: inhibition ([17]; cisplatin combination, at 5 µM)
active: AC50 [7] 8.33 µM | AC50 [8] 8.33 µM | AC50 [9] 11.8 µM | AC50 [15] 11.8 µM
95.8%: inhibition ([16]; measured here: BGB combination, at 5 µM)
-3.72%: inhibition ([17]; measured here: BGB IC40 combination 0.05 uM, at 0.05 µM)
-17.3%: inhibition ([16]; measured here: cisplatin combination, at 0.5 µM)
92.9%: inhibition ([18]; cisplatin combo, at 5 µM)
-5.45%: inhibition ([17]; cisplatin combination, at 0.5 µM)
105%: inhibition ([17]; single agent, at 5 µM)
98%: inhibition ([16]; measured here: cisplatin combination, at 5 µM)

O=C1CCC(N2C(=O)c3ccccc3C2=O)C(=O)N1 (stereo unspecified)
2: inclusion score [1]
inactive: period change [11] 0.105 h | survival [2] 19.2 | inhibition [12] -6% | fluorescence ratio (interference) [13] 1 | outcome [3] | outcome [5] | outcome [15] | outcome [10] | outcome [14]

c1ccc(CC2=NCCN2)cc1
2: inclusion score [1]
inactive: survival [2] 21.6 | z-score [6] 0.495

CCN(CCO)CCCC(C)Nc1ccnc2cc(Cl)ccc12 (stereo unspecified)
5.27: fold change [20, 22]
11300: cell count [20, 23]
13500: cell count [20, 24]
1.5: inclusion score [1]
inactive: outcome [7] | outcome [3] | outcome [4] | outcome [8] | outcome [5] | outcome [15] | outcome [10] | fold change [20, 21] 0.835

CCN(Cc1ccncc1)C(=O)C(CO)c1ccccc1 (stereo unspecified)
inactive: period change [11] 0.035 h | survival [2] 16.4 | inhibition [12] -6% | fluorescence ratio (interference) [13] 0.9 | outcome [14]
1: inclusion score [1]

CC(=O)CC(c1ccccc1)c1c(O)c2ccccc2oc1=O (stereo unspecified)
1.54 and 1.82 and 3.53: fold change [20, 22]
11100 and 5980 and 13300: cell count [20, 24]
2: inclusion score [1]
inactive: outcome [7] | outcome [3] | outcome [9] | outcome [5] | outcome [15] | outcome [10] | fold change [20, 21] 0.928 and 0.882 and 0.918
10300 and 5280 and 12200: cell count [20, 23]
active: z-score [6] 2.31

CC1=C(/C=C/C(C)=C/C=C/C(C)=C/C(=O)O)C(C)(C)CCC1
inactive: period change [11] 0.355 h | survival [2] 12.6 and 136 | inhibition [12] -1% | fluorescence ratio (interference) [13] 0.9 | outcome [4] | outcome [15] | outcome [10] | outcome [14]

CN=C(NC#N)NCCSCc1nc[nH]c1C
2: inclusion score [1]
inactive: period change [11] 0.115 h | inhibition [12] 0% | fluorescence ratio (interference) [13] 1 | outcome [14]

O=C(O)c1cccnc1
2: inclusion score [1]
inactive: survival [2] 4 | outcome [7] | outcome [3] | outcome [4] | outcome [9] | outcome [5] | outcome [15] | outcome [10] | z-score [6] 0.63

CCCCNc1cc(C(=O)O)cc(S(N)(=O)=O)c1Oc1ccccc1
2: inclusion score [1]
inactive: period change [11] 0.11 h | survival [2] 12.6 | inhibition [12] -3% | fluorescence ratio (interference) [13] 0.9 | outcome [7] | outcome [3] | outcome [4] | outcome [8] | outcome [9] | outcome [5] | outcome [15] | outcome [10] | outcome [14] | z-score [6] 0.145 and 0.39 and 0.32

O=C(O)c1cc(=O)c2c(OCC(O)COc3cccc4oc(C(=O)O)cc(=O)c34)cccc2o1
inactive: survival [2] 1.67 | outcome [7] | outcome [3] | outcome [4] | outcome [8] | outcome [5] | outcome [15] | outcome [10] | z-score [6] 0.69 and 0.68
1: inclusion score [1]
